Consider 35 compounds from PubChem BioAssay (NCI).

About 83,000 compounds went through this panel and 20% of them were active in at least one assay; those are over-represented in the sample as a whole.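 For each line, cells grew in 96-well plates with the test compound present at a single concentration for 48 hours.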 Values without a mark were called inactive. Active and inactive are the calls of the source. How the source made its calls: active means growth percent below 10; inactive means the rest.

The test deals with HCT-15 colon. Kind of test: NCI-60 one-dose screen, 48 h (100 = growth as untreated, 0 = no growth, -100 = all killed). The conditions noted are these: 10 µM unless noted.
Turning to `O=C1/C(=C\c2ccc(Br)o2)SC(=S)N1CCc1ccc(O)cc1`, the growth was 72.1%.
To `N#CC1=C(N)Oc2ccc3ccccc3c2C1c1ccccc1` (stereo not given) belongs 19.5%.
Regarding `N#CC1=C(N)Oc2ccc3ccccc3c2C1c1ccccc1Cl` (stereo not given), the growth is 24%.
To `CCSc1sc(-c2ccc(C)cc2)nc1[P+](c1ccccc1)(c1ccccc1)c1ccccc1` belongs 1.86% (active).
To `Fc1ccc2nc(-c3cc(-c4ccc5c(c4)OCO5)n[nH]3)[nH]c2c1` belongs 57.5%; to `CC(=O)c1c(C)[nH]c(-c2nc3ccc(N4CCN(C)CC4)cc3[nH]2)c1-c1ccc2c(c1)OCCO2`, 8.46% (active).
To `COc1cc2nc(Cl)nc(Nc3cccc(C(=O)/C=C/c4ccc(Br)cc4)c3)c2cc1OC` belongs 43.6%.
For the compound `COc1c(N)c2c(c([N+](=O)[O-])c1OC)C(=O)OC2`, the growth is 105%.
To `N#C/C(=C\c1ccc(-c2cccc(C(F)(F)F)c2)o1)c1nc(-c2ccco2)cs1` belongs 71.7%.
Under `C=C(C)[C@@H]1CC[C@]2(CN)CC[C@]3(C)[C@H](CC[C@@H]4[C@@](C)(CCCN)[C@H](C(=C)C)CC[C@]43C)[C@@H]12` stands 62.8%; under `Nc1ccccc1NC(=O)c1ccc(CN2CCC/C(=C\c3ccccn3)C2=O)cc1`, 16.5%; under `O=c1c2sc3ncc(Br)cc3c2ncn1-c1cccc(Cl)c1`, 88.5%.
As to `CCN1CCN(C(=O)[C@]23CCC(C)(C)C[C@@H]2C2=CC[C@@H]4[C@@]5(C)C/C(=C/c6ccncc6)C(=O)C(C)(C)[C@@H]5CC[C@@]4(C)[C@]2(C)CC3)CC1`, the growth is -63.9% (active).
Under `Cc1ccc(-c2nc([P+](c3ccccc3)(c3ccccc3)c3ccccc3)c(N3CCOCC3)o2)cc1` stands 54.1%; under `CCCCn1c(-c2ccc(O)cc2)cn2c3c(=O)[nH]c(=O)n(C)c3nc12`, 54.2%; under `CN(C)CCCC1(c2ccc(F)cc2)OCc2cc(-c3ccc(C(F)(F)F)nc3)ccc21` (stereo not given), 78.4%.
Under `Nc1c2c(nc3ccc(Cl)cc13)CC(c1ccc(O)cc1)CC2=O` (stereo not given) stands 29.3%; under `N#Cc1c(-c2ccco2)nc2c(c(-c3ccccc3)nn2-c2ccccc2)c1-c1ccc(O)cc1`, 38.4%.
Under `COc1ccc(OC)c(-c2c(C#N)c(-c3ccco3)nc3c2c(-c2ccccc2)nn3-c2ccccc2)c1` stands 96.9%.
On to `N#CC1=C(N)Oc2c(c(N)nn2-c2ccccc2)C1c1ccc(Cl)cc1` (stereo not given), for which the growth is 107%.
Turning to `O=C(O)c1cccc2c1Cc1cc([N+](=O)[O-])ccc1-2`, the growth is 106%.
To `CCN1CCN(C(=O)[C@]23CCC(C)(C)C[C@H]2C2=CC[C@@H]4[C@@]5(C)CC/C(=N/O)C(C)(C)[C@@H]5CC[C@@]4(C)[C@]2(C)CC3)CC1` belongs 15.4%; to `Cc1ccc(NC2CC(=O)N(c3c(C)cc(C)cc3C)C2=O)c(C)c1` (stereo not given), 105%.
To `NCCNc1nc(-c2ccccc2)nc2nc(-c3ccccc3)oc12` belongs 70%; to `CCCCCC1CCCCN1C(=O)OCC` (stereo not given), 96%; to `COc1ccc(-c2cc(/C=C/C(=O)c3ccc(N)cc3)[nH]n2)cc1`, 17%.
Under `COc1ccc2nc(-c3cc(-c4cc(OC)c(OC)c(OC)c4)n[nH]3)[nH]c2c1` stands 15.1%.
As to `COc1ccc(/C=C(\C#N)c2cc3ccccc3n2S(C)(=O)=O)cc1`, the growth was 46.4%.
Under `CC1c2ccccc2N(S(=O)(=O)c2ccccc2)C1C` (stereo not given) stands 70.5%; under `CC1(C)CC[C@]2(C(=O)NCCNCCN)CC[C@]3(C)C(=CC[C@@H]4[C@@]5(C)CCC(=O)C(C)(C)[C@@H]5CC[C@]43C)[C@@H]2C1`, 27%; under `C=C(C)[C@@H]1CC[C@]2(C)[C@H](CC[C@@H]3[C@H]4[C@H]5OC[C@@]4(CCC5(C)C)CC[C@]32C)[C@@]1(C)CCCN`, -79.6% (active).
To `COc1cc2nc(Cl)nc(Nc3cccc(C(=O)/C=C/c4ccc(F)cc4)c3)c2cc1OC` belongs -4.45% (active); to `CC[C@H](CC[C@@H](C)[C@H]1CC[C@H]2[C@@H]3/C(=C/c4cccnc4)C(=O)C4=CC(=O)CC[C@]4(C)[C@H]3CC[C@]12C)C(C)C`, 78.9%.
Under `COc1ccc(CCN2C(=O)C(C)(C)SC2=S)cc1OC` stands 101%; under `C=C(C)[C@@H]1CC[C@]2(C(=O)N3CCN(C)CC3)CC[C@]3(C)[C@H](CC[C@@H]4[C@@]5(C)C/C(=C/c6ccc(C(F)(F)F)cc6)C(=O)C(C)(C)[C@@H]5CC[C@]43C)[C@@H]12`, 86.5%.
